Screens deposited in PubChem by University of Kansas High Throughput Screening Laboratory.
This is one part of a sample in which hits are shown more often than they occur.
Pf apPOL inh: Pf-apPOL inhibitors, biochemical, fluorescence; Plasmodium falciparum apicoplast DNA polymerase (apPOL); Recombinant Pf-apPOL, molecular beacon fluorescence, 1.5 h; inhibition, % at 10 µM; 210,000 tested, 0.25% active; AID 1794808, 2022
mHTT CaM bind: mutant huntingtin-calmodulin interaction inhibitors – biochemical, AlphaScreen, primary screen; P42858; AlphaScreen His-mHTT/GST-CaM binding, luminescence; inhibition, % at 15 µM; 190,000 tested, 3.6% active; AID 1671202, 2021
Numbers stand for hits; n = inactive; x = not tested or not shown. No stated cut-off is given here; in the data, active means inhibition above about 50%; inactive means the rest.

SMILES	Pf apPOL inh	mHTT CaM bind
COc1ccc(C2CC(c3c(-c4ccccc4)c4cc(Br)ccc4[nH]c3=O)=NO2)cc1 (stereo not given)	n	n
CN(Cc1ccccc1)C(=O)C1CC(=O)N(c2ccc(F)cc2)C1 (stereo not given)	n	n
OC(C#CC(O)(c1ccccc1)c1ccccc1)c1ccccc1F (stereo not given)	87.8	n
COC(=O)C(C#N)=C(C#N)c1ccc(Br)o1	76	x
CCc1onc(C)c1C1CCCN1C(=O)c1c(C)noc1C (stereo not given)	n	n
O=C(c1ccc(Cl)cc1)N(Cc1cc(-c2cccs2)on1)C1CC1	n	n
CCC1=C(C)/C(=C\c2[nH]c(C)c(CC)c2C)N=C1C	n	95
CSc1cccc(NC(=O)C(=O)NCCCn2ccnc2)c1	n	n
CCOc1ccc(N2COc3ccc(Cl)cc3C2)cc1	n	81.0
CC(=Cc1ccccc1)C=C1SC(=S)N(C2CC(=O)N(CCCCCC(=O)O)C2=O)C1=O (stereo not given)	n	53.2
CCCN(CC1CC1)c1cc2c(c3c1ccn3C)C1CCC2O1 (stereo not given)	n	n
O=C(NCc1cccnc1)c1nc(-c2ccc(Cl)cc2)n2c1CCCCC2	n	n
N#CC1=C(N)SC(N)=C(C#N)C1c1ccco1	n	n
C[C@H]1C(c2ccc(F)cc2)=NN(c2ccccc2)[C@@H]1CO	n	n
N#CC(CO)Cc1cc([N+](=O)[O-])ccc1N1CCCC1 (stereo not given)	n	x
CSc1cccc(NC(=O)N2CCC(N3CCN(Cc4ccc(C)cc4)C3=O)CC2)c1	n	n
COc1ccc(C=CC(=O)c2cc(F)ccc2O)c(OC)c1	n	n
Cc1cccc2nnc(N3CCCC(C(=O)NCc4ccc(OC(C)C)cc4)C3)n12 (stereo not given)	n	n
O=S(=O)(NCc1ccccc1)c1cc(Cl)ccc1Cl	n	n
O=C(c1cccnc1)N1CCc2[nH]nc(-c3ccccc3)c2C1	n	n
CCOC(=O)Cn1cnc2c(-c3ccc(F)cc3)csc2c1=O	n	n
COc1ccc(N2COc3ccc4c(c3C2)OC(=Cc2cc(OC)c(OC)c(OC)c2)C4=O)cc1	n	n
COc1ccc(N2COc3ccc4c(c3C2)OC(=Cc2ccc(OC)c(OC)c2OC)C4=O)cc1	n	81
O=C(Nc1ccc(F)cc1Cl)c1cnc(-c2ccccc2)nc1-c1ccncc1	n	n
O=C(c1ccoc1)N1CCC(Cc2nnc(-c3ccccc3)o2)CC1	n	n
SMILES	Pf apPOL inh	mHTT CaM bind
COC(=O)c1ccc(C=C2Oc3cc(OC(C)=O)ccc3C2=O)cc1	n	n
COc1ccc(-n2c(C)ccc2C)c(N)c1	n	54
COc1ccc(S(=O)(=O)N=C2C=C(Nc3ccc(C)cc3)C(=O)c3ccccc32)cc1	n	75
c1ccc2[nH]c(CCn3c4c(c5ccccc53)CCCC4)nc2c1	x	66
COc1cccc(-c2cc(C(=O)N3CCCC3c3ccccc3F)on2)c1 (stereo not given)	n	n
c1ccc(-c2nc(-c3ccc4c(c3)sc3ccccc34)c(-c3ccccc3)[nH]2)cc1	x	55
CCOc1ccc(-c2nc3s/c(=C\c4cc(Br)ccc4OC)c(=O)n3n2)cc1	55.0	n
O=C(CN1C(=O)C(c2ccc(Cl)cc2)=NC12CCCCC2)Nc1cccc(F)c1	n	76
O=C(c1cccc(Cl)c1)N1CCC(n2c(-c3ccco3)nc3cccnc32)C1 (stereo not given)	n	51
COc1ccc(N=c2scc(-c3ccc(Br)cc3)n2CCO)cc1	n	59
Cc1nc2ccccc2c(=O)n1-c1cccc(NC(=O)Cc2ccc(F)cc2)c1	n	n
CC(=O)N1CCc2cc(N3CC(C(=O)NC4CCCCC4)CC3=O)ccc21 (stereo not given)	n	n
CC1=NN(c2ccccc2)C(=O)/C1=C/c1ccc(-c2ccc(Cl)c(C(=O)O)c2)o1	n	77
CCOc1cc(/C=C(\C#N)c2[nH]nc(N)c2C#N)ccc1O	n	73
C=C1CCN([C@@H](CC(C)C)C(=O)NCc2cc(OC)c(OC)c(OC)c2)S(=O)(=O)c2ccccc21	n	n
COc1ccc(C2CC(c3cccc(C)c3)=NN2C(=O)CN2CCCCC2)cc1 (stereo not given)	n	n
COc1ccc(OC)c(NC(=O)c2cc(S(=O)(=O)NCCc3ccccc3)ccc2F)c1	n	80
COc1c(Cl)cnn(-c2ccccc2)c1=O	n	n
O=C(c1ccc(Cl)cc1)N1CCCC2(CC(c3ccc(Cl)cc3)=CO2)C1 (stereo not given)	n	n
CC1=CC(=O)C=C(C)C1=NOC(=O)/C=C/c1ccccc1	n	100
CC(C)(C)c1ccc(/C=C2\C(=O)Nc3ccc(F)cc32)cc1	n	n
CC1Cc2ccccc2N1C(=O)Cc1cc(-c2ccco2)on1 (stereo not given)	n	n
COCCNC(=O)C1CCN(Cc2cc3ccccc3n2Cc2ccccc2Cl)CC1	n	83
C/C(=C1/C(=O)N(c2ccc([N+](=O)[O-])cc2)N=C1c1ccccc1)N(C)C	n	53.3
c1coc(-c2nccs2)c1	n	x
SMILES	Pf apPOL inh	mHTT CaM bind
CCOc1ccccc1NC(=O)C1c2ccccc2C(=O)N2CCc3ccccc3C12 (stereo not given)	n	n
N#CCSc1nc2[nH]ncc2c(=O)n1-c1ccccc1	n	n
Cc1ccc(NC(=O)N2CCN(C(C(=O)N3CCCCC3)C3CCCC3)CC2)cc1 (stereo not given)	n	n
O=C(Nc1cc(F)ccc1F)N1CCC(c2cnn(-c3ccc(F)cc3)c2)CC1	n	n
COC(=O)c1ccc(C(=O)Nc2nc(C)c(C(C)=O)s2)cc1	n	n
COc1cccc2cc(C(N)=O)c(=Nc3ccc(C(N)=O)cc3)oc12	n	n
O=C(C=Cc1ccc2c(c1)OCCCO2)c1cc([N+](=O)[O-])ccc1O	n	n
Cc1ccc(-n2c(SCc3cccc([N+](=O)[O-])c3)nc3[nH]ncc3c2=O)cc1Cl	n	58.0
CC(C)Oc1ncnc2c1sc1nc(N3CCOCC3)c3c(c12)CC(C)(C)OC3	n	n
O=C(COc1ccccc1[N+](=O)[O-])Nc1ccccc1I	n	n
CCCC1(C)N=C(c2ccc(OCC)cc2)CC(c2ccccc2O)N1 (stereo not given)	n	n
Cc1ccc(-c2ccnc3c(C(=O)NCCCN4CCC(C)CC4)cnn23)cc1C	n	n
COc1ccc(CNC(=O)CC2CCN(S(=O)(=O)c3cccs3)CC2)cc1	n	n
CN(C)c1ncccc1NC(=O)NC1CCCC1	n	n
NC(=O)c1cccnc1N1CCCCC1	n	n
Cn1c2ccc(Br)cc2c2nnc(SCC(=O)N=C3NC(=O)CS3)nc21	n	n
CC1(C)N=c2ccc([N+](=O)[O-])cc2=N1	64	x
OC[C@@H]1[C@@H](c2ccc(F)cc2)C(c2cccc(Cl)c2)=NN1c1ccccc1	n	72
COc1ccc(-c2c(C)oc3cc(OC(=O)c4ccccc4F)ccc3c2=O)cc1OC	n	n
CC(C)(C)NCC(O)COc1ccc(C23CC4CC(CC(C4)C2)C3)cc1 (stereo not given)	n	100
Fc1ccc(C2=Nc3ccc(F)cc3NC(c3ccccc3)=N2)cc1	n	n
Cc1nc(CC(=O)NC2CCc3[nH]c4c(Cl)cccc4c3C2)c(C)s1 (stereo not given)	n	95.4
CCCNC(=O)c1cc2nc(-c3ccc(C)cc3)cc(C(F)(F)F)n2n1	n	n
O=C(CN1C(=O)CC(c2ccccc2)=Nc2cccnc21)Nc1ccccc1Cl	65	n
CN(CCc1ccncc1)C(=O)C1CCN(c2cnn(Cc3ccccc3)c(=O)c2)CC1	n	n
CN(C)CCNc1ccc(-c2nc(-c3cccc(F)c3)no2)cn1	n	n
